# Source: PubChem BioAssay AID686978 (National Center for Advancing Translational Sciences (NCATS), 2013)
# The campaign covered roughly 420,000 compounds. About 64,000 (15%) were called active. Roughly 27% stayed inconclusive and do not appear here. Calls come from the whole dose curve; as a rule, active = well fitted inhibition curve with a large enough effect; inconclusive = small, poorly fitted or top-dose-only effect; inactive = flat fitted curve, though single readings scatter. Only a sample is shown. Entries that show only a call come without a potency.
# Test: qHTS for Inhibitors of human tyrosyl-DNA phosphodiesterase 1 (TDP1): qHTS in cells in absence of CPT; note: nearly all actives have a fitted effect of over 55% in size
# Details: DT40 Tdp1-/- hTDP1 cells, no CPT, ATP luminescence, 48 h; activity change, negative = growth inhibition: at 46.2 µM (top of the series)
# How it was run: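 A cellular qHTS used chicken DT40 cells lacking endogenous Tdp1 but carrying stably transfected human TDP1. Compounds were applied without camptothecin, and cell growth kinetics were judged by ATP-dependent luminescence after ≥48 hr.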
# Potency is the fitted concentration of half-maximal effect.
row,SMILES,Potency
1,O=C(O)CCCN1C(=O)c2ccccc2Sc2ncccc21,inactive
2,CCOC(=O)/C(C#N)=C\c1c(C)cc(C)c(COC(C)=O)c1C,inactive
3,CCNC(=O)C1CCCN(C(=O)c2cc(F)ccc2C)CC1 (stereo not drawn),inactive
4,NC(=O)CC(NC(=O)Cc1cccc2ccccc12)c1ccc(NCc2cc(F)ccc2F)c([N+](=O)[O-])c1 (stereo not drawn),29.1 µM (active)
5,CCCc1ccc(C(=O)COC(=O)CN2C(=O)NC3(CCCCC3C)C2=O)cc1 (stereo not drawn),inactive
6,O=C(NCCN=C1NS(=O)(=O)c2ccccc21)c1ccc(S(=O)(=O)N2CCOCC2)cc1,inactive
7,Cc1cc(C(=O)NNS(=O)(=O)c2ccccc2C(F)(F)F)nn1C(C)(C)C,inactive
8,CC(=O)OC(C(=O)NC1CCCCC1)c1ccccc1 (stereo not drawn),inactive
9,COc1ccc(-c2nc(Cn3c(=O)cc(C)c4c(C)nn(-c5ccccc5)c43)c(C)o2)cc1OC,inactive
10,COc1ccc(N2CC(C(=O)N[C@@H](C)C(=O)N3CCCCC3)CC2=O)cc1 (stereo partly drawn),inactive
11,COc1ccc(CCNS(=O)(=O)c2cc3c(cc2C)NC(=O)CO3)cc1OC,inactive
12,CCCCCCCNc1ccc(/C=C/c2ccnc3ccccc23)cc1,10 µM (active)
13,CSc1ccccc1NC(=O)C(C)N1C(=O)c2ccccc2S1(=O)=O (stereo not drawn),inactive
14,COc1ccc(C(=O)NCc2nnc(SCCOc3ccccc3)n2C)cc1,29.1 µM (active)
15,COc1ccc(-c2nc3ccccc3n2CCC(C)C)cc1OC,25.9 µM (active)
16,COc1ccc2[nH]c3ccc(OC)cc3c2c1,inactive
17,CN(C)/C=C(\C#N)C(=O)c1cccnc1Oc1ccc(F)cc1F,inactive
18,O=C(Nc1ccc2c(c1)OCCO2)C1CCCC1,inactive
19,O=C1c2ccccc2C(O)N1Cc1ccccc1Cl (stereo not drawn),inactive
20,Cc1nnc(N/N=C/C2CC=CCC2)[nH]c1=O (stereo not drawn),inactive
21,Cn1nc(C(=O)OCC(=O)N(Cc2ccccc2)C(C)(C)C)c2ccccc2c1=O,inactive
22,CCOc1ccccc1NC(=O)C1CCCN(S(=O)(=O)c2cn(C)cn2)C1 (stereo not drawn),inactive

row,SMILES,Potency
1,O=C1NC(CC(=O)N2CCC(n3c(C4CCC4)nc4cccnc43)CC2)c2ccccc21 (stereo not drawn),inactive
2,CCOC(=O)c1c(C)[nH]c(C)c1S(=O)(=O)N1CCCC(C(=O)NCc2ccccc2Cl)C1 (stereo not drawn),inactive
3,Cc1ccc(OCC(=O)Nc2ccccc2C(=O)NC2CC2)cc1C,inactive
4,CC1CCCC(C)N1C(=O)COC(=O)COc1ccccc1C#N (stereo not drawn),inactive
5,CCCCN(C(=O)c1ccc(OC(F)(F)F)cc1)c1c(N)n(CCC)c(=O)[nH]c1=O,inactive
6,COC(=O)C(NC(C)=O)(Nc1nc2c(s1)CCCC2)C(F)(F)F (stereo not drawn),inactive
7,O=C(NC1(C(F)(F)F)NC(=O)N(C2CCCCC2)C1=O)c1ccco1 (stereo not drawn),inactive
8,Nc1cccc(CCc2nc3ccccc3[nH]2)c1,inactive
9,CCOC(=O)N1CCN(Cc2nc(N)nc(Nc3ccc(C)cc3)n2)CC1,inactive
10,CCN(CC(=O)Nc1ccccc1C(F)(F)F)C(=O)C1CCN(C(=O)Nc2ccccc2)CC1,inactive
11,CC(OC(=O)CNC(=O)c1ccco1)C(=O)Nc1ccc(Cl)cn1 (stereo not drawn),inactive
12,COCCn1c(=O)c(-c2cc(F)cc(F)c2)nc2cnc(N3CCNCC3)nc21,23.1 µM (active)
13,C=CCNC(=O)c1ccc2nc(-c3ccco3)c(-c3ccco3)nc2c1,11.2 µM (active)
14,CC(C)N1C(=O)C2C(C(=O)NC3CCCCC3)C3C=CC2(O3)C1C(=O)NC1CCCC1 (stereo not drawn),inactive
15,Cc1cccc(NS(=O)(=O)c2ccc(C)c(C(=O)NCc3cccnc3)c2)c1,inactive
16,CCc1ccccc1NC(=O)[C@@H]1CCC(=O)N1C1OC(=O)c2c1ccc(OC)c2OC (stereo partly drawn),inactive
17,Cc1nc2ccccc2n1C(=O)N1CCOCC1,inactive
18,COc1cc(N/C=C2\CC(=O)NC(C)=C2C#N)cc(OC)c1OC,25.9 µM (active)
19,COc1ccc(CCNCC(O)Cn2ccc3ccccc32)cc1OC (stereo not drawn),inactive
20,Cc1ccc2nc(COc3ccc(NC(=O)COc4ccccc4F)cc3)cc(=O)n2c1,inactive
21,COc1cccc(-n2c(SCC(=O)NC3CCCCC3)nc3n[nH]c(C)c3c2=N)c1,18.4 µM (active)
22,CC(NC(=O)c1ccccc1)C(=O)Nc1ccccc1 (stereo not drawn),inactive

row,SMILES,Potency
1,CC(=O)NCCC(=O)Nc1nc(C)c(Cc2ccc3c(c2)OCO3)s1,inactive
2,O=C(O)C#Cc1cccc2ccccc12,inactive
3,O=C(Nc1ccc(-c2csc(Nc3cccc(C(F)(F)F)c3)n2)cc1)c1cccc(C(F)(F)F)c1,6.51 µM (active)
4,COc1cc2c(cc1OC)CN(C(=O)c1cc(=O)c3ccccc3o1)CC2,3.26 µM (active)
5,CC(=O)Nc1ccc(S(=O)(=O)Nc2cccc(NC(=O)C(C)(C)C)c2)cc1,inactive
6,CSc1nnc(-c2ccncc2)n1CCCN1CCCC1=O,inactive
7,C/C(=N\Nc1ccc([N+](=O)[O-])cc1)c1ccc(-n2nncc2C(C)(C)C)cc1,inactive
8,CCOC(=O)/C(C#N)=C/c1ccc(N2CCCCC2)cc1,inactive
9,Cn1nnnc1SCC(=O)N1CCN(Cc2ccccc2)CC1,inactive
10,CCN1CCCC1CNC(=O)c1cc2cc(OC)c(OC)cc2[nH]1 (stereo not drawn),inactive
11,Cc1ccc(N)cc1-n1c(C)ccc1C,inactive
12,C#Cc1ccc(NC(=O)C2(C)CCN2C(=O)Cc2ccc(-c3ccccc3)cc2)cc1 (stereo not drawn),20.6 µM (active)
13,O=C1c2ccccc2C(=O)N1CCC(O)C[N+](=O)[O-] (stereo not drawn),inactive
14,Cc1ccc(Cn2c(CCCNC(=O)C3CCCCC3)nc3ccccc32)cc1,20.6 µM (active)
15,Cc1oc(-c2ccccc2Cl)[n+]([O-])c1C,23.1 µM (active)
16,Cc1cccc(C(=O)OCC(=O)NC(C)C2CC3CCC2C3)c1O (stereo not drawn),16.4 µM (active)
17,CCOC(=O)c1ccc(NC(=O)C2CC(=O)Nc3nc4ccccc4n32)cc1 (stereo not drawn),inactive
18,Cc1cc(C)nc(S/C=C/C(=O)c2ccccc2)n1,2.59 µM (active)
19,CC(=O)c1ccc(NC(=O)C2CCCN2S(=O)(=O)c2cccs2)cc1 (stereo not drawn),inactive
20,COc1ccc(OC)c(NC(=O)C2CCCN2S(=O)(=O)c2cccc3nsnc23)c1 (stereo not drawn),inactive
21,COc1cc(NC(=O)CSc2nc3nc(C)c(Cc4ccc(C)cc4)c(C)n3n2)cc(OC)c1OC,10.3 µM (active)
22,O=C(Nc1cccc(Cl)c1)Nc1nnc(-c2ccccc2)o1,16.4 µM (active)

row,SMILES,Potency
1,NCCCCCC(=O)N/N=C/c1ccc2nccnc2c1,inactive
2,CCCC(C)c1nnc(NC(=O)C2CC(=O)N(c3ccc(OCC)cc3)C2)s1 (stereo not drawn),inactive
3,Cc1ccc(N2NC(=O)/C(=C/C=C/c3ccco3)C2=O)cc1C,inactive
4,Cc1cc(NC(=O)CC(C)C)cc(-c2nc3ncccc3o2)c1O,inactive
5,O=C(Nc1ccc(-c2nc3cc(NC(=O)c4ccccc4Cl)ccc3o2)cc1)c1ccccc1Cl,2.91 µM (active)
6,O=C(CCc1nc2ccccc2c(=O)[nH]1)OCC(=O)c1cccc(Cl)c1,inactive
7,COc1ccc(N2CCN(C(=O)c3c(C)oc4nc(C)nc(N5CCCC5)c34)CC2)cc1,inactive
8,Cc1cccc(COc2ccccc2/C=N/Nc2ccc([N+](=O)[O-])cc2)c1,20.6 µM (active)
9,Cc1cc(SCc2c(F)cccc2Cl)nc(=O)[nH]1,inactive
10,CCN(CC(=O)NCC(=O)Nc1cccc(C)c1C)Cc1ccccc1,inactive
11,O=C1CCCN1C(=O)COc1ccc([N+](=O)[O-])cc1,inactive
12,C=CCOc1cccc(C2NC(=O)c3ccccc3O2)c1 (stereo not drawn),inactive
13,CCNC(=O)CSc1nc(-c2ccccc2)cs1,inactive
14,Cc1ccc(-n2cnc3ncnc(-c4ccccc4)c32)cc1,inactive
15,N#Cc1ccc(-c2nc3c(Cl)cc(C(F)(F)F)cn3c2Cc2ccccc2C(F)(F)F)cc1,inactive
16,C=CC[C@@H](CC(=O)NCCO)C(=O)N[C@H](C)COC(=O)[C@@H](CC=C)CC(=O)OC(C)(C)C,inactive
17,Cc1cc(C)nc(NS(=O)(=O)c2ccc(NC(=O)c3cc(=O)c4ccc(C)c(C)c4o3)cc2)n1,inactive
18,CCCNC(=O)CCn1cc(-c2ccc(OC)cc2)nc1CCN,inactive
19,O=C(C1CCCO1)N1CCN(C(=O)C23CC4CC(CC(C4)C2)C3)CC1 (stereo not drawn),inactive
20,CCOc1ccc(NC(=O)CN(C)C(=O)CSc2ccccc2)cc1OCC,inactive
21,COc1ccc(NC(=O)c2cc(=O)[nH]c3ccccc23)cc1S(=O)(=O)N1CCOCC1,inactive
22,O=C(Nc1ccccc1C(F)(F)F)c1cc(-c2ccc(O)cc2)on1,inactive

row,SMILES,Potency
1,Cc1nc2ncnn2c(C)c1CCC(=O)N1CCN(C(=O)c2ccco2)CC1,inactive
2,CC1(C(=O)NCc2ccccc2)CSCC(=O)N1CCCn1ccnc1 (stereo not drawn),inactive
3,Cn1cnc([N+](=O)[O-])c1Sc1n[nH]c(N)n1,inactive
4,Cc1ccc(S(=O)(=O)c2c[nH]c3ccc(Cl)cc3c2=O)cc1,inactive
5,Cc1ccc(Cn2ccc(NC(=O)C3C4CCC(C4)C3C(=O)O)n2)cc1 (stereo not drawn),inactive
6,O=C(CSc1nc2ccccc2[nH]1)c1cccs1,inactive
7,C/C(CC(=O)Nc1cccc(F)c1)=N\NC(=O)C(=O)NC1CCCCC1,inactive
8,CC(C)CC[n+]1ccn(C2=C([O-])c3ccccc3C(=O)/C2=N\S(=O)(=O)c2ccccc2)c1,10.3 µM (active)
9,Cc1cc(OC(=O)c2ccccc2)c([N+](=O)[O-])c(=O)[nH]1,inactive
10,Cc1cc(C)c(S(=O)(=O)N(C)CC(=O)NCC2CCCO2)c(C)c1 (stereo not drawn),inactive
11,CCOC(=O)c1nnn(-c2nonc2-n2cccc2)c1CN1CCC(C(=O)OCC)CC1,18.4 µM (active)
12,N[C@@H](C(=O)O)c1ccc(P(=O)(O)O)cc1,inactive
13,CN(C)N1C(N)=C(C#N)C(c2ccc(Br)cc2)C2=C1CCCC2=O (stereo not drawn),inactive
14,Cc1ccc(C(=O)N/N=C\c2cc(Br)c(Br)o2)cn1,16.4 µM (active)
15,COc1ccc(NC(=O)Cn2c(=O)n(Cc3ccc(C(=O)NCc4ccccc4Cl)cc3)c(=O)c3ccccc32)cc1,inactive
16,CCCc1nnc(NC(=O)CN2C(=O)c3ccccc3S2(=O)=O)s1,inactive
17,CCOC(=O)C1=CN(Cc2ccc(Br)cc2)S(=O)(=O)NC1C (stereo not drawn),inactive
18,O=C(O)CCc1cccnc1,inactive
19,Cc1cc2c(cc1C)NC1(C[C@H]3CCC(=O)N4CC[C@@H](C1)[C@@H]34)C(=NC(C)(C)CC(C)(C)C)N2 (stereo partly drawn),20 µM (active)
20,COc1ccc(-n2c(C)nn(CC3CC3)c2=O)cc1,inactive
